# Bioassay records deposited in PubChem by National Center for Advancing Translational Sciences (NCATS).
# This is a sample that favours compounds with a hit; in the whole collection about 12% have one here.
# Sfp PPTase inh – Sfp phosphopantetheinyl transferase inhibition; Q9F4F7; Biochemical Sfp PPTase activity, qHTS; Potency, µM, without a hit: largest response in the series, negative = inhibition, hits mostly inhibitors; actives 3.5% (n = 310,000); AID 1490;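 note: the enzyme is Sfp with the accession as filed and its product quenches rhodamine fluorescence; 0% = enzyme reaction without inhibitor and -100% = no enzyme wells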
#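 Buffer: 50 mM Hepes-Na pH 7.6, 10 mM MgCl2, 0.01% Nonidet P-40, 0.01% BSA. Enzyme 15 nM, pre-exposed to compound 15 min; substrates then added and fluorescence change tracked over 30 min.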
# HP1b chromo inh – inhibitors of HP1-beta chromodomain binding to methylated histone tails | P83916 | AlphaScreen HP1-beta / biotin-H3K9me3 peptide binding | Potency, µM (titrated, usually from 114 µM), for inactives: top-dose activity change, negative = inhibition, most hits filed as inhibitors | actives 0.56% (n = 390,000) | AID 540317; note: nearly all actives have a fitted effect of over 70% in size
#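 HP1-beta protein (50 nM final) preincubated 30 min at room temperature with biotinylated H3(1-18)K9me3 peptide (50 nM) in PBS pH 7.4, 0.01% Tween-20, then compound added for 30 min. AlphaScreen streptavidin donor/nickel chelate acceptor beads (10 ug/mL final), 30 min dark, luminescence read.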
# BAZ2B block – blocks human BAZ2B; Q9UIF8; AlphaScreen BAZ2B-H3K14Ac peptide displacement; Potency, µM (highest dose often 114 µM), without a hit: top-dose activity change, negative = inhibition, most hits filed as inhibitors; actives 4.4% (n = 360,000); note: % is set by controls: 0 for no effect and ±100 for the full control effect; nearly all actives have a fitted effect of over 60% in size
#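 Protein-peptide AlphaScreen: BAZ2B 50 nM, b-H3K14Ac 50 nM, 1x PBS pH 7.4 + 0.01% Tween-20. Preincubation 30 min RT; cpd 30 min RT (top 110 uM); beads 20 min RT, light-protected.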
# JMJD2A Tudor inh – inhibitors of human JMJD2A Tudor domain; AlphaScreen JMJD2A-Tudor / H3K4me3 peptide binding; Potency, µM (titrated, usually from 114 µM), for the others: top-dose activity change, negative = inhibition, hits mostly inhibitors; AID 504339; actives 4.4% (n = 390,000); O75164; note: % is set by controls: 0 for no effect and ±100 for the full control effect; nearly all actives have a fitted effect of over 50% in size
# L3MBTL1 block – L3MBTL1 (human) inhibition; AlphaScreen L3MBTL1–H3K9me1 peptide binding; Potency, µM (series often up to 57.1 µM), for the others: at the top dose activity, negative = inhibition, actives largely listed as inhibitors; actives 0.66% (n = 230,000); AID 485360; note: % is set by controls: 0 for no effect and ±100 for the full control effect; nearly all actives have a fitted effect of over 60% in size
# Target sequence (Q9Y468 whole entry, looked up): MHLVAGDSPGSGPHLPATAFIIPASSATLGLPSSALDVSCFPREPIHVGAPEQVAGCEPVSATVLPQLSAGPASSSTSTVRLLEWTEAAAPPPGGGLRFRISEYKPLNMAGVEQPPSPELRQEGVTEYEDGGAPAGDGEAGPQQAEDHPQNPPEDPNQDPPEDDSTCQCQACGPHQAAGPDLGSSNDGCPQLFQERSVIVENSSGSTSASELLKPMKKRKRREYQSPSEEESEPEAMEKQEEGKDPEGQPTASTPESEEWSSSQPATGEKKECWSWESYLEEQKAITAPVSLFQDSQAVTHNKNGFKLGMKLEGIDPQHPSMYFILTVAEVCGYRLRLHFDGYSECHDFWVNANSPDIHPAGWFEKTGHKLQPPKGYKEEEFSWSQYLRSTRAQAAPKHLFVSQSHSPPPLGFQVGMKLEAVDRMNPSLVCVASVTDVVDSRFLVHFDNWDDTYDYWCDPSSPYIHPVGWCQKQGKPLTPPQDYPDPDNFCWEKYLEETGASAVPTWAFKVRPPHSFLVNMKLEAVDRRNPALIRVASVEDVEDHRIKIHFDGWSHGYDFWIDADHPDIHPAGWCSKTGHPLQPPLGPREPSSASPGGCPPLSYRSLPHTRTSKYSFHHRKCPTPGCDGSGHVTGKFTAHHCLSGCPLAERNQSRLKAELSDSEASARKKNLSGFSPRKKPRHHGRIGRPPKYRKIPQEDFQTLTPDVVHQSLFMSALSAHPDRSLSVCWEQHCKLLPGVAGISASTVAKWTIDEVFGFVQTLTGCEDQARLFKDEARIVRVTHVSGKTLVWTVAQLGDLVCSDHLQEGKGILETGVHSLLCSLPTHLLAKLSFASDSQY
#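 AlphaScreen proximity signal between nickel-chelate acceptor and streptavidin donor beads (final 10 ug/mL) reports binding of 50 nM L3MBTL1 to 75 nM biotin-H3 K9me1 peptide; complex incubated with compounds 30 min at room temperature; cefsulodin titration as control.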
# G9a block – inhibitors of human histone lysine methyltransferase G9a; actives 8.8% (n = 350,000); Potency, µM (doses to about 102 µM), for inactives: top-dose activity, negative = inhibition, usual class: inhibitors; G9a H3K9 monomethylation, AlphaScreen, 2 h; note: % is set by controls: 0 for no effect and ±100 for the full control effect; nearly all actives have a fitted effect of over 75% in size
#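 Enzyme 20 nM + cpd, 15 min RT; add b-H3K9 pep 500 nM / SAM 20 uM; 2 h RT; anti-H3K9me1 Ab 0.5 ug/mL + SA donor / anti-rabbit acceptor beads 20 ug/mL each, 10 min; AlphaScreen read.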
# An asterisk follows results filed as active; ? = inconclusive; · = no result shown; [ ] = remark or other dose. Calls come from the whole dose curve; as a rule, active = well fitted curve in the direction sought with a large enough effect; inconclusive = small, poorly fitted or top-dose-only effect, or another doubt; inactive = no such curve, though single readings can be large; an effect the other way counts as inactive or inconclusive. Potency is the fitted concentration of half-maximal effect.
SMILES,Sfp PPTase inh,HP1b chromo inh,BAZ2B block,JMJD2A Tudor inh,L3MBTL1 block,G9a block
CC1CCN(C(=O)C(C)NCc2ccc(F)cc2)CC1 (stereo unspecified),-14%,20%,50µM*,10µM*,5%,7.1µM*
CCCCCCN1C(=O)C(O)=C(C(C)=O)C1c1ccccc1[N+](=O)[O-] (stereo unspecified),?,15%,?,0%[11.4 µM],-10%,50µM*
COc1ccc(-c2cc3ccc(O)c(CN4CCCCC4C)c3oc2=O)cc1OC (stereo unspecified),·,33%[57 µM],16%,5%,·,1%[59 µM]
Cc1ccc(OCCNCc2ccccc2)c(C)c1,?,?,?,1µM*,-12%,14µM*
CC(=O)c1ccc(-n2c(-c3cc(-c4ccsc4)n[nH]3)n[nH]c2=S)cc1,-36%,10%,-35%,?,11%,1.1µM*
C=CCn1c(SCC(=O)NCC(=O)OCC)nnc1-c1cccc(OC)c1,1%,68%,-4%,-16%[11.4 µM],·,-38%[12.7 µM]
Cc1c(Cl)cccc1Nc1nn2c(=O)c3ccc(C(=O)N(C)Cc4ccccc4)cc3nc2s1,·,9%,-4%,-14%,·,-3%[59 µM]
O=S(=O)(Nc1ccc2nc(-c3ccc(Br)o3)[nH]c2c1)c1ccccc1,50µM*,·,?,·,3%,3%[12.7 µM]
CC(=O)c1c(C)[nH]c(C(=O)CSc2nnc(-c3ccco3)n2Cc2ccccc2)c1C,-21%,9%,50µM*,-14%[57.1 µM],-9%,40µM*
COc1ccc(C2C(C#N)=C(N)Oc3c2oc(CO)cc3=O)cc1 (stereo unspecified),56µM*,54%,·,6%[11.4 µM],·,?
COc1ccc(N=C2NC(=O)CS2)c([N+](=O)[O-])c1,9%,13%,-28%,-20%,-5%,-34%
C#CCOCCOCCOCCNc1nc(N2CCN(C(=O)[C@H]([C@@H](C)CC)n3cc([C@@H](N)CO)nn3)CC2)nc(N2CCN(C(=O)[C@H]([C@@H](C)CC)n3cc([C@@H](N)CC(C)C)nn3)CC2)n1,8%,29%,50µM*,50µM*,-17%,-29%[12.7 µM]
Cc1ccc(C)c(S(=O)(=O)c2c(N)n(/N=C/c3ccco3)c3nc4ccccc4nc23)c1,50µM*,28%,?,-9%,?,50µM*
O=C(Cc1ccc(S(=O)(=O)N2CCOCC2)s1)NCC(=O)Nc1ccccc1Br,·,37%,-30%,-3%,0%,2%[0.501 µM]
COc1ccc(-c2cn3nc4c(nc3n2)CCCC4)cc1,-25%,78%,7%,18%,·,79µM*
O=C1CC(=O)Nc2cc(S(=O)(=O)Nc3cccc(Br)c3)ccc2N1,·,48%,-16%,-2%,·,0%[59 µM]
Cc1nnsc1C(=O)Oc1ccc(C#N)cc1,·,17%,?,89µM*,·,16µM*
O=C(CNc1ccc2ccccc2c1)N/N=C/C=C/c1cccc([N+](=O)[O-])c1,-12%,16%,89µM*,?,-12%,3.2µM*
Cc1nnc(N2CCC(C(=O)NCCC(C)C)CC2)c2nn(-c3ccc(Cl)cc3)c(C)c12,·,30%,1%,6%,·,9%[59 µM]
O=C(CCC(=O)NCCO)NCCO,11%,37%,-22%,-6%,·,-27%
Cc1ccc(Nc2c(-c3ccc(C)o3)nc3cccc(C)n23)cc1,·,?,25µM*,45µM*,·,18µM*
COc1ccc(NC(=O)Nc2ccc(N(C)C)cc2)cc1,-5%,?,?,-35%,-20%,3.5µM*
O=C1Nc2ccccc2/C1=C/c1ccccc1Cl,-15%,-2%,-30%,-23%,·,5%
Nc1nc(Nc2ccccc2)nc(N2CCOCC2)c1[N+](=O)[O-],-2%,8%,-33%,?,-9%,-50%[59 µM]
COc1ccc(-c2[nH]ncc2C(=O)NCc2cccc(Cl)c2)cc1,·,18%,5%,-15%,·,1%[59 µM]
SMILES,Sfp PPTase inh,HP1b chromo inh,BAZ2B block,JMJD2A Tudor inh,L3MBTL1 block,G9a block
O=C(NCc1ccc(Cl)c(Cl)c1)c1ccco1,18%,28%,4%,0%,1%,18%[59 µM]
O=[N+]([O-])c1cc(-c2ccc(/C=N\n3cnnc3)o2)cc([N+](=O)[O-])c1,?,?,-38%,?,·,45µM*
CCc1ccc(C(=O)NNc2ccc(Cl)cc2)cc1,14%,78%,?,-26%,3%,10µM*
CCOC(=O)c1c(NC(=O)C(C)Sc2cn(CCNC(=O)c3c(F)cccc3F)c3ccccc23)sc2c1CCC2 (stereo unspecified),·,42%,-26%,-22%,·,-2%[59 µM]
O=C1C(=O)N(CCOCCO)C(c2ccccn2)/C1=C(\O)c1ccccc1 (stereo unspecified),-12%,14%,?,?,50%,18µM*
COc1cc(-c2noc(-c3ccccc3C(=O)NCc3ccco3)n2)cc(OC)c1OC,20%,-4%,-24%,-16%,-2%,40µM*
CC1CCN(S(=O)(=O)c2ccc3c(c2)CCC(=O)N3CC(=O)Nc2cccc(C#N)c2)CC1,·,-21%,50µM*,-32%,?,3%[12.7 µM]
CCC(CO)Oc1cc(NCc2cc(C)cc(C)c2)c2ncn(C(C)C)c2c1 (stereo unspecified),·,-14%,·,?,-30%,·
N#C/C(=C\c1ccc(N2CCOCC2)cc1)c1ccccc1,-19%,-1%,-5%,-30%,1%,5%[59 µM]
COc1ccc(NC(=O)CN(C)S(=O)(=O)c2ccc(C)cc2)c([N+](=O)[O-])c1,32%,12%,-6%,-13%,-8%,32µM*
CC(=O)N1c2ccc(S(=O)(=O)NCc3ccc(Cl)cc3)cc2CC1C (stereo unspecified),·,49%,15%,-12%,·,2%[59 µM]
COc1ccc(F)cc1C(=O)C1CCCN(Cc2cnc(N3CCCC3)s2)C1 (stereo unspecified),1%,11%[57 µM],-9%,-15%,-20%,·
CC(=O)c1ccc(NC(=S)N2CCN(CCO)CC2)cc1,26%,21%,-1%,-17%,2%,16%
CS(=O)(=O)C1=C(O)C(=O)N(CCCC(=O)O)C1c1ccccc1F (stereo unspecified),2%,15%,-3%,50µM*,-1%,-8%[59 µM]
COc1cc(NS(=O)(=O)c2ccc3[nH]c4c(c3c2)CCCC4)cc(OC)c1OC,·,-17%,?,?,·,?
O=C(COc1ccccc1)NC1=NCCS1,13%,18%,-14%,-16%,·,-39%[59 µM]
O=C(NNC(=O)c1cccc(Cl)c1)NNC(=O)c1cccc(Cl)c1,·,26%,·,1%,-1%,·
Cc1cc2c(c(=O)n1Cc1cccnc1)C(c1cccs1)C(C#N)=C(N)O2 (stereo unspecified),79µM*,56%,?,-13%,·,-5%[0.501 µM]
COc1ccc(CCN2C(=O)CC(C(N)=O)SC2=Nc2ccccc2)cc1 (stereo unspecified),-6%,13%,?,79µM*,-27%,?
COc1ccccc1-c1cc(C(=O)Nc2cc(OC)c(OC)c(OC)c2)no1,·,41%,-1%,-8%,·,-23%[59 µM]
CC(C)OC(=O)c1c(NC(=O)C2CC=CCC2C(=O)O)sc2c1CCCCC2 (stereo unspecified),11%,-28%,?,-28%,·,45µM*
CCCN1C(C(=O)c2ccccc2)=C(OC(=O)c2ccc(F)cc2)c2ccccc2S1(=O)=O,·,17%,-34%,-25%,·,-46%[59 µM]
